From PubChem BioAssay (NCATS)
For part of these data: Potency and affinity values are given separately. Activity calls are given as the source filed them.

Assays:
[1] = Ebola virus entry assay, green fluorescence channel
[2] = Ebola virus entry assay, blue channel fluorescence
[3] = Ebola virus entry assay, green fluorescence channel; remark: listed apart in the source
[4] = Ebola virus entry assay, ratio channel readout
[5] = Ebola virus entry assay, blue channel fluorescence; remark: listed apart in the source
[6] = Ebola virus entry assay, ratio channel
[7] = Ebola virus entry assay, green channel fluorescence
[8] = Ebola virus entry assay, reporter ratio channel; AC50: Channel type: primary unless noted; outcome: Channel type: primary unless noted
[9] = Ebola virus entry reporter assay, green channel fluorescence
For efficacy in this document: 0% is about no effect.

C#C[C@]1(O)CC[C@H]2[C@@H]3CCC4=Cc5oncc5C[C@]4(C)[C@H]3CC[C@@]21C
active: AC50 [5] 7.94 µM | AC50 [6] 6.31 µM | AC50 [8] 6.31 µM
inactive: efficacy [1] 22.7% | outcome [2] | outcome [3] | outcome [4] | outcome [7] | outcome [9]

Nc1nc(N)c2nc(-c3ccccc3)c(N)nc2n1
inactive: efficacy [1] 17.5% | outcome [2] | outcome [3] | outcome [4] | outcome [5] | outcome [6] | outcome [7] | outcome [8] | outcome [9]

CN(C)CCCN1c2ccccc2Sc2ccc(Cl)cc21
inactive: efficacy [1] -179% | outcome [3] | outcome [4]
active: AC50 [2] 10 µM | AC50 [5] 14.1 µM | AC50 [6] 3.98 µM | AC50 [8] 3.98 µM

O=C1c2c(O)ccc(O)c2C(=O)c2c(NCCNCCO)ccc(NCCNCCO)c21
inactive: efficacy [1] -106% | outcome [3] | outcome [4]
active: AC50 [2] 5.01 µM | AC50 [5] 12.6 µM | AC50 [6] 7.94 µM | AC50 [8] 7.94 µM

C[C@@H](NCCCc1cccc(C(F)(F)F)c1)c1cccc2ccccc12
active: AC50 [5] 3.98 µM | AC50 [6] 3.55 µM | AC50 [8] 3.55 µM
inactive: efficacy [1] -223% | outcome [2] | outcome [3] | outcome [4]

C[C@@H](O[C@H]1OCCN(Cc2n[nH]c(=O)[nH]2)[C@H]1c1ccc(F)cc1)c1cc(C(F)(F)F)cc(C(F)(F)F)c1
inactive: efficacy [1] 67.5% | outcome [2] | outcome [3] | outcome [4]
active: AC50 [5] 28.2 µM | AC50 [6] 28.2 µM | AC50 [8] 28.2 µM

COC(=O)C1=C(C)NC(C)=C(C(=O)OCC(C)C)C1c1ccccc1[N+](=O)[O-] (stereo not given)
inactive: efficacy [1] 55.8% | outcome [2] | outcome [3] | outcome [4]
active: AC50 [5] 28.2 µM | AC50 [6] 17.8 µM | AC50 [8] 17.8 µM

CCC(=O)O[C@H]1[C@H](O[C@@H]2[C@@H](C)[C@H](O[C@H]3C[C@@](C)(OC)[C@@H](O)[C@H](C)O3)[C@@H](C)C(=O)O[C@H](CC)[C@@](C)(O)[C@H](O)[C@@H](C)C(=O)[C@H](C)C[C@@]2(C)O)O[C@H](C)C[C@@H]1N(C)C
active: AC50 [5] 14.1 µM | AC50 [6] 11.2 µM | AC50 [8] 11.2 µM
inactive: efficacy [1] 131% | outcome [2] | outcome [3] | outcome [4]
